This note sets out measurements from PubChem BioAssay AID1782 (National Center for Advancing Translational Sciences (NCATS), 2009).

Records with an inconclusive call do not appear. A call without a number means that no potency is given here. Activity calls are given as the source filed them. Calls follow the shape of the dose curve; as a rule, active = well fitted curve in the direction sought with a large enough effect; inconclusive = small, poorly fitted or top-dose-only effect, or another doubt; inactive = no such curve, though single readings can be large or run the other way.

Sequence of Pyruvate kinase PKLR (Homo sapiens) (P30613 whole entry, looked up): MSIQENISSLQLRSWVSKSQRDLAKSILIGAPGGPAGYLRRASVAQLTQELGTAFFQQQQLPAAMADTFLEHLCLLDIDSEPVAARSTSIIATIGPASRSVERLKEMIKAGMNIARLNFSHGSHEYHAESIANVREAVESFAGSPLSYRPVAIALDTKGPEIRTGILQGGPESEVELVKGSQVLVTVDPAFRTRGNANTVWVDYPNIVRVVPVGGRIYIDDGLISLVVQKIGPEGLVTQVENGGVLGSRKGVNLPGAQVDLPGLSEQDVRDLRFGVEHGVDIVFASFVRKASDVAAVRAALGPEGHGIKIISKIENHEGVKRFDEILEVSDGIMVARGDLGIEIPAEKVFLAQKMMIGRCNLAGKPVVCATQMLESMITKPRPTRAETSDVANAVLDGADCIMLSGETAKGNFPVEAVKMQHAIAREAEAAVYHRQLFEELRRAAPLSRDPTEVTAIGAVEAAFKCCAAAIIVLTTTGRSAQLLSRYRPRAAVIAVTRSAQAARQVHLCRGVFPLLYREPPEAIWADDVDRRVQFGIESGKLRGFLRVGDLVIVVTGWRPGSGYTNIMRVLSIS

The test has as its target Pyruvate kinase PKLR (Homo sapiens) (UniProt P30613). Nature of the test: Confirmation Concentration-Response Assay for Activators of Human Reticulocyte Pyruvate Kinase. Conditions: purified hPK-R, Kinase-Glo ATP luminescence, 1 h; series mostly up to 57.5 µM. The text has this:
Confirmatory assay NIH Chemical Genomics Center [NCGC] Wael M. Rabeh, Lyudmila Nedyalkova and Hee-Wan Park [Structural Genomics Consortium, 100 College St. Toronto, Ontario, Canada] NCGC Assay Overview: Human pyruvate kinase reticulocyte (hPK-R) enzyme was supplied as a highly purified (>95% pure) preparation from Structural Genomics Consortium in Toronto (Ontario, Canada) and assayed for its ability to generate ATP from ADP using phosphoenolpyruvate (PEP) as a substrate. ATP generation was detected in a coupled reaction by luciferase-mediated luminescence, an ATP-dependent process. Pyruvate kinase substrates, PEP and ADP, were present in the assay at Km and approximately 10-fold below Km respectively. The enzyme was assayed at an intermediate level of activity to screen for both inhibitors and activators.
NCGC Assay Protocol Summary for R-isoform Three uL of substrate mix (at r.t.) in assay buffer (50 mM Imidazole pH7.2, 50 mM KCl, 7 mM MgCl2, 0.01% Tween 20, 0.05% BSA) was dispensed into white solid bottom 1,536 well microtiter plates so that the final concentrations of substrates in the assay were 0.1 mM ADP and 0.5 mM PEP. 23 nL of compound were delivered by a pin tool and 1 uL of enzyme mix (final concentration of 0.1 nM) in assay buffer (4 degree Celsius) was added. Plates were incubated at room temperature for 1 hour. Two uL of detection mix (Kinase-Glo, Promega; at 4 degree Celsius protected from light) was added and luminescence read by a ViewLux (Perkin Elmer) at 1 second exposure/plate. Data were normalized to the uninhibited (row 31). Additionally, a no enzyme and 5-fold enzyme control was dispensed in row 32, split equally between the two conditions.
For orientation: Kinase-Glo measures the ATP left after a reaction by luminescence.
With `COc1ccc(Cn2ncc3c4sc(C)cc4n(C)c3c2=O)cc1`, the Potency entry is “inactive”. As to `O=S(=O)(c1c(F)cccc1F)N1CCN(S(=O)(=O)c2c(F)cccc2F)CC1`, the Potency result is “inactive”. On to `CC(C)c1cc2c(s1)c1cnn(Cc3ccccc3F)c(=O)c1n2C`, for which the Potency entry is “inactive”. The entry for `Cc1cc2c(s1)c1cnn(Cc3ccc(C(F)(F)F)cc3)c(=O)c1n2C` is “inactive”. Turning to `CSc1cc2c(s1)c1cnn(Cc3ccccc3F)c(=O)c1n2C`, the Potency entry was “inactive”. Consider `Cn1c2cc([N+](=O)[O-])sc2c2cnn(Cc3ccccc3F)c(=O)c21`, for which the Potency result is “inactive”.

`Cc1cc2c(s1)c1cnn(Cc3ccc(F)cc3)c(=O)c1n2C`: the Potency result is “inactive”. With `COc1ccc(S(=O)(=O)N2CCN(S(=O)(=O)c3c(F)cccc3F)CC2)cc1`, the Potency result was “inactive”. On to `Cn1c2cc(CO)sc2c2cnn(Cc3ccccc3F)c(=O)c21`, for which the Potency result is “inactive”. In the case of `Cc1cc2c(s1)c1cnn(-c3ccccc3)c(=O)c1n2C`, the Potency entry is “inactive”. As for `CCCc1cc(F)c(S(=O)(=O)N2CCN(S(=O)(=O)c3ccc4c(c3)OCCO4)CC2)cc1F`, the Potency entry was “inactive”. The entry for `O=C(CN1C(=O)N/C(=C\c2cccn2-c2cccc(C(=O)O)c2)C1=O)Nc1ccccc1F` is “inactive”; for `O=C(c1c(F)cccc1F)N1CCN(S(=O)(=O)c2ccc3c(c2)OCCO3)CC1` it is “inactive”. In the case of `N#Cc1ccc(S(=O)(=O)N2CCN(S(=O)(=O)c3ccc4c(c3)OCCO4)CC2)cc1`, the Potency entry is “inactive”.

Take `Cc1cc2c(s1)c1cnn(Cc3c(F)cccc3F)c(=O)c1n2C`: the Potency result is “inactive”. In the case of `Cn1c2cc(S(C)=O)sc2c2cnn(Cc3ccccc3F)c(=O)c21` (stereo not given), the Potency result was “inactive”.

For `O=S(=O)(NCCNS(=O)(=O)c1c(F)cccc1F)c1ccc2c(c1)OCCO2`, the Potency entry is “inactive”. `Cn1c2cc(C=O)sc2c2cnn(Cc3ccccc3F)c(=O)c21`: the Potency result is “inactive”.

On to `O=S(=O)(c1ccc2c(c1)OCCO2)N1CCN(S(=O)(=O)c2ccc3c(c2)OCCO3)CC1`, for which the Potency entry was “inactive”. For the molecule `Cc1cc2c(s1)c1cnn(Cc3c(F)cccc3Cl)c(=O)c1n2C`, the Potency result is “inactive”.

With `COc1ccc(Cn2ncc3c4sc(C)cc4n(C)c3c2=O)cc1F`, the Potency result is “inactive”. As to `O=S(=O)(c1ccc2c(c1)OCO2)N1CCN(S(=O)(=O)c2c(F)cccc2F)CC1`, the Potency result was “inactive”. Turning to `Cc1cc2c(s1)c1cnn(Cc3ccccc3Cl)c(=O)c1n2C`, the Potency entry is “inactive”. As for `Cc1cc2c(s1)c1cnn(Cc3ccc(C(C)C)cc3)c(=O)c1n2C`, the Potency entry was “inactive”. Turning to `O=S(=O)(c1ccc(F)cc1)N1CCN(S(=O)(=O)c2ccc3c(c2)OCCO3)CC1`, the Potency result is “inactive”. Turning to `O=S(=O)(c1cccc(C(F)(F)F)c1)N1CCN(S(=O)(=O)c2ccc3c(c2)OCCO3)CC1`, the Potency entry was “inactive”.

With `O=C(c1ccc2c(c1)OCCO2)N1CCN(S(=O)(=O)c2c(F)cccc2F)CC1`, the Potency entry is “inactive”. As to `Cc1cc2c(s1)c1cnn(Cc3cc(C(F)(F)F)cc(Cl)c3F)c(=O)c1n2C`, the Potency result was “inactive”. As to `Cn1c2ccsc2c2cnn(Cc3ccccc3F)c(=O)c21`, the Potency entry is “inactive”. With `Cc1cc2c(s1)c1cnn(Cc3ccc(S(C)(=O)=O)cc3)c(=O)c1n2C`, the Potency entry was “inactive”. As to `Cc1cc2c(s1)c1cnn(Cc3ccc(F)c(F)c3F)c(=O)c1n2C`, the Potency entry was “inactive”. Turning to `O=S(=O)(c1ccc2c(c1)OCCO2)N1CCN(S(=O)(=O)c2cccc[n+]2[O-])CC1`, the Potency result was “inactive”.

Turning to `CC1(C)CCc2cc(S(=O)(=O)N3CCN(S(=O)(=O)c4c(F)cccc4F)CC3)ccc2O1`, the Potency result is “inactive”. Consider `O=S(=O)(NCCCCCNS(=O)(=O)c1c(F)cccc1F)c1ccc2c(c1)OCCO2`, for which the Potency result was “inactive”. `Cc1cc2c(s1)c1cnn(Cc3cccc(F)c3F)c(=O)c1n2C`: the Potency result was “inactive”.

As to `Cc1cc2c(s1)c1cnn(Cc3ccc(Cl)cc3)c(=O)c1n2C`, the Potency entry was “inactive”.

Consider `COc1ccc(S(=O)(=O)N2CCN(S(=O)(=O)c3ccc(OC)cc3)CC2)cc1`, for which the Potency result is “inactive”. The entry for `Cc1cc2c(s1)c1c(C)nn(Cc3ccccc3F)c(=O)c1n2C` is “inactive”. With `CCn1c2cc(C)sc2c2cnn(Cc3ccccc3F)c(=O)c21`, the Potency result is “inactive”. As for `Cc1cc2c(s1)c1cnn(Cc3ccc(C)c(F)c3F)c(=O)c1n2C`, the Potency result is “inactive”.
